# Screening results as filed in PubChem.
# pAkt inh = blocks phosphorylation of Akt; actives 0.32% (n = 360,000); Neuro2A IGF-stimulated pAkt S473 HTRF, 20 min; active compounds read low; AID 651550; activity change, % for hits at 50 µM; in the data active = activity change below about -80%; inconclusive = mostly about -51% to -80%; also: % is scaled to controls: 0 for no effect and ±100 for the full control effect
#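 Neuro2A cells in DMEM with 0.5% FBS, overnight at 37 deg C, given compound at single 50 µM final, then IGF (6 nM final) for 20 min at 37 deg C. Lysed; phospho-Akt Ser473 by HTRF after 24 h, 665/615 ratio.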
# FUS suppressor = FUS proteinopathy suppression in yeast; S. cerevisiae FUS-expressing, growth rescue, OD600, 24 h; Potency, µM (series often up to 76.6 µM), hits mostly activators; actives 0.24% (n = 390,000);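 also: potency is read from the fitted curve at half-maximal effect; plate controls were DMSO vehicle for no effect and reference control for full effect; nearly all actives have a fitted effect of over 55% in size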
#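 S. cerevisiae expressing FUS from galactose induction served as the toxicity model. Growth after 24hr at 30C, read as absorbance at 600 nm, indicates suppression of toxicity; compounds dosed at several concentrations.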
# Abeta rescue = A-beta toxicity reversal in yeast; AID 1347071; Potency, µM (highest dose often 46.1 µM), most hits filed as activators; yeast expressing A-beta42, growth rescue, OD600, 48 h; response scale: 0% DMSO, 100% iron-clioquinol control; actives 0.063% (n = 410,000); also: potency is read from the fitted curve at half-maximal effect; nearly all actives have a fitted effect of over 55% in size
#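 Growth rescue measured by 600 nm absorbance after 48 h yeast culture at 30 C with compound. Values normalized between DMSO and an equimolar ferric chloride plus clioquinol control.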
# aSyn yeast inh = alpha-synuclein toxicity inhibition in yeast; Yeast expressing alpha-synuclein, growth rescue, BacTiter-Glo, 24 h; Potency, µM (doses to about 46.1 µM), without a hit: at the top dose growth rescue (activation), usual class: activators; actives 0.14% (n = 370,000); AID 652106; also: potency is read from the fitted curve at half-maximal effect; % of control where 0% means no effect; nearly all actives have a fitted effect of over 65% in size
#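 Screening used galactose-induced yeast with toxic alpha-synuclein levels, exposed to compound for 24 hr at 30 deg C. Cell growth, read with BacTiter-Glo luminescence, gave the measured signal.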
# TDP43 rescue = inhibitors of TDP-43 toxicity in yeast; Potency, µM (highest dose often 46.1 µM), for inactives: top-dose growth rescue (activation), actives largely listed as activators; actives 1.8% (n = 410,000); AID 652104; TDP-43 expressing yeast growth rescue, BacTiter-Glo, 24 h; also: potency is read from the fitted curve at half-maximal effect; % of control where 0% means no effect; nearly all actives have a fitted effect of over 50% in size
#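 Readout is BacTiter-Glo luminescence of cell growth, so inhibitors register as activators. TDP-43-expressing yeast at OD600=0.02 in galactose medium, after raffinose pregrowth to mid-log, were incubated with compound for 24 hr at 30 deg C.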
# * marks the source's active call; other numbers are inactive results; i = inactive; ? = inconclusive; . = not tested or not shown; ! = not confirmed by another sample. Compounds with a hit are over-represented: about 2.3% of the library has one in this group of screens. Unless noted, calls follow the shape of the dose curve; as a rule, active = well fitted curve in the direction sought with a large enough effect; inconclusive = small, poorly fitted or top-dose-only effect, or another doubt; inactive = no such curve, though single readings can be large; an effect the other way counts as inactive or inconclusive.
SMILES,pAkt inh,FUS suppressor,Abeta rescue,aSyn yeast inh,TDP43 rescue
O=C(Nc1ccc2nc(SCC(=O)N3CCCc4ccccc43)sc2c1)c1ccccc1F,.,i,i,.,?
O=c1[nH]/c(=C\c2ccc(N(CCCl)CCCl)cc2)c(=O)[nH]/c1=C\c1ccc(N(CCCl)CCCl)cc1,.,.,.,-1%,.
Oc1ccc(Cl)cc1Cc1cc(Cl)ccc1O,i,i,?,-54%,?
COc1ccc(CC(=O)N2CCN(C)CC2)cc1,i,i,i,-5%,-13%
Cc1cccc(Cn2c(SCc3ccc(C(=O)NC4CCCCC4)cc3)nc3cccnc32)c1,.,i,i,.,?
COc1ccc2nc(N3CCN(C(=O)CS(=O)(=O)c4ccc(C)cc4)CC3)sc2c1,.,i,i,.,13µM*
CCCCC[C@@H]1CCCCC[C@@H](O)C[C@@H](O)[C@H](O)/C=C/C(=O)O1,i,i,i,9%,0%
O=c1c(-c2ccccc2)c(O)c2ccccc2n1-c1ccccc1,i,i,i,-14%,13µM*
CCOc1ccc(-n2c(/C=C/c3ccccc3)nc3ccccc3c2=O)cc1,.,i,i,.,7%
CC1=CC2OC3CC4OC(=O)C=CC=CC(=O)OCCC(C)C(O)C(=O)OCC2(CC1O)C4(C)C31CO1 (configuration not stated),i,.,i,?,13µM*
Cc1c(C(c2ccc(Br)cc2)c2c(O)c3ccccc3oc2=O)c(=O)n(-c2ccccc2)n1C (configuration not stated),i,?,i,-4%,14µM*!
CSc1ccc(C(c2c(O)c3ccccc3oc2=O)c2c(C)n(C)n(-c3ccccc3)c2=O)cc1 (configuration not stated),i,?,i,12%,-17%
Cc1ccc(/C=C2\C(=O)NC(=S)N(c3ccc(F)cc3)C2=O)o1,i,i,i,0%,11µM*
S=P(c1ccccc1)(c1ccccc1)c1cnc2ccccn12,.,22µM*,.,.,.
COc1ccc(Br)cc1C1SCC(=O)Nc2c1c(C)nn2-c1ccccc1C (configuration not stated),.,i,i,.,5%
O=S(=O)(c1ccccc1C(F)(F)F)N1CCN(c2ncnc3sccc23)CC1,i,i,i,20%,13µM*
Cc1cccc(OCCn2cccc2/C=C2/C(=O)NC(=O)N(Cc3ccco3)C2=O)c1,i,i,i,4%,1%
O=C(CN1C(=O)CN=C(c2ccccc2)c2ccccc21)Nc1cccc(C(F)(F)F)c1,.,?,i,.,35µM*
CC(=O)NCC(N)C(=O)c1ccc(C)cc1 (configuration not stated),.,.,.,1%,.
O=C(C1CC(=O)N(C2CCCCC2)C1)N1CCC2(CC1)OCCO2 (configuration not stated),-110%*,i,i,-2%,-18%
COc1ccc(CC2NCC(O)C2OC(C)=O)cc1 (configuration not stated),i,i,i,?,13µM*
COC(=O)[C@@H]1N=C(c2ccc(OC)cc2)O[C@]12C(=O)N(Cc1ccc(OC)cc1)c1ccccc12,i,14µM*,i,2%,-18%
C[C@@H]1CN([C@@H](C)CO)C(=O)CCCn2nncc2CO[C@@H]1CN(C)C(=O)Nc1ccc(N2CCCCC2)cc1,i,i,i,-12%,0%
COc1ccccc1CN1CC(C(=O)NCCN(C)CCc2ccccc2)CCC1=O (configuration not stated),i,i,i,11%,-32%
C[C@H]1COC(=O)[C@@H](Cc2ccc(F)cc2)CC/C=C/C[C@@H](CC(=O)N(CCO)Cc2ccccc2)C(=O)N1,i,i,i,-2%,?
SMILES,pAkt inh,FUS suppressor,Abeta rescue,aSyn yeast inh,TDP43 rescue
CN(C)c1ccc(NC(=O)CN2C(=O)CN=C(c3ccccc3)c3cc(Cl)ccc32)cc1,i,?,i,3%,16%
Cc1ccc(NC(=O)CN2C(=O)CN=C(c3ccccc3)c3cc(Cl)ccc32)cc1,i,?,i,?,14µM*
Cc1nc2ccc(NC(=O)C3COc4ccccc4O3)cc2s1 (configuration not stated),i,i,i,1%,16µM*
Clc1ccc2sc(C3CCNCC3)nc2c1,i,i,i,0%,6%
CC(C)(O)[C@@H]1C2OC(=O)[C@@H]1[C@]1(O)C[C@H]3O[C@]34C(=O)O[C@H]2[C@]14C (tested in a mixture with another compound),.,.,.,3%,.
CCOc1ccc(N2CC(c3nc4ccccc4n3CCC3CCCCC3)CC2=O)cc1 (configuration not stated),.,i,i,.,25µM*
CC(C)(C)n1nnnc1C(c1cc2ccccc2o1)N1CCC2(CC1)C(=O)NCN2c1ccccc1 (configuration not stated),i,?,i,1%,22%
ClCCN(CCCl)c1ccc(/C=C/c2ccnc3ccccc23)cc1,.,.,.,-41%,.
CCOc1ccc2nc(N3CCC(C(=O)N4CCC5(CC4)OCCO5)CC3)sc2c1,i,?,i,2%,21%
O=C1NCN(c2ccccc2)C12CCN(C(c1cc3ccccc3o1)c1nnnn1C1CCCCC1)CC2 (configuration not stated),i,11µM*,i,17%,26%
Cc1cccc(OCCn2c(=O)oc3ccc(C)cc32)c1,i,i,i,1%,14µM*
O=C1NCCOC(=O)[C@H](Cc2ccc(F)cc2)CC/C=C/C[C@@H]1CC(=O)N(CCO)Cc1ccccc1,i,?,i,4%,13%
COc1ccc(Cn2c(O)c(/C=N/NC(=O)c3ccccc3)c(=O)[nH]c2=O)cc1,i,i,i,-13%,17%
Cc1nc2ccccc2c(=O)n1-c1ccc(-c2ccccc2)cc1,i,i,i,11%,21%
O=C(c1ccccc1Cl)N1CCC(c2nc3ccccc3s2)CC1,.,i,i,.,16µM*
C[C@H](N)Cc1cccc(C(F)(F)F)c1,.,.,.,-10%,.
CCS(=O)(=O)N1CCN(C2CCC(C)CC2)CC1 (configuration not stated),i,i,i,0%,-18%
Cc1c(C(c2ccc(Cl)cc2Cl)c2c(O)c3ccccc3oc2=O)c(=O)n(-c2ccccc2)n1C (configuration not stated),i,i,i,3%,10µM*
Cc1ccccc1-n1nc(C)c2c1NC(=O)CSC2c1ccccc1C(F)(F)F (configuration not stated),.,i,i,.,35µM*
Oc1ccc(Cl)cc1Cc1ccccc1,i,i,i,-10%,14µM*
